In all, about 310,000 compounds went through this assay and about 14,000 (4.5%) showed an effect of 50% or more. Effects have a minus sign here. The list comes from a sample in which strong results are over-represented; it also holds similar structures and randomly drawn compounds.
What follows are compounds tested against human ether-à-go-go-related gene (hERG) potassium channel (human, UniProt Q12809) (assay: primary screen, population patch clamp on CHO cells stably expressing hERG; higher = less effect of the substance).
Sequence of human ether-à-go-go-related gene (hERG) potassium channel (Q12809 whole entry, looked up): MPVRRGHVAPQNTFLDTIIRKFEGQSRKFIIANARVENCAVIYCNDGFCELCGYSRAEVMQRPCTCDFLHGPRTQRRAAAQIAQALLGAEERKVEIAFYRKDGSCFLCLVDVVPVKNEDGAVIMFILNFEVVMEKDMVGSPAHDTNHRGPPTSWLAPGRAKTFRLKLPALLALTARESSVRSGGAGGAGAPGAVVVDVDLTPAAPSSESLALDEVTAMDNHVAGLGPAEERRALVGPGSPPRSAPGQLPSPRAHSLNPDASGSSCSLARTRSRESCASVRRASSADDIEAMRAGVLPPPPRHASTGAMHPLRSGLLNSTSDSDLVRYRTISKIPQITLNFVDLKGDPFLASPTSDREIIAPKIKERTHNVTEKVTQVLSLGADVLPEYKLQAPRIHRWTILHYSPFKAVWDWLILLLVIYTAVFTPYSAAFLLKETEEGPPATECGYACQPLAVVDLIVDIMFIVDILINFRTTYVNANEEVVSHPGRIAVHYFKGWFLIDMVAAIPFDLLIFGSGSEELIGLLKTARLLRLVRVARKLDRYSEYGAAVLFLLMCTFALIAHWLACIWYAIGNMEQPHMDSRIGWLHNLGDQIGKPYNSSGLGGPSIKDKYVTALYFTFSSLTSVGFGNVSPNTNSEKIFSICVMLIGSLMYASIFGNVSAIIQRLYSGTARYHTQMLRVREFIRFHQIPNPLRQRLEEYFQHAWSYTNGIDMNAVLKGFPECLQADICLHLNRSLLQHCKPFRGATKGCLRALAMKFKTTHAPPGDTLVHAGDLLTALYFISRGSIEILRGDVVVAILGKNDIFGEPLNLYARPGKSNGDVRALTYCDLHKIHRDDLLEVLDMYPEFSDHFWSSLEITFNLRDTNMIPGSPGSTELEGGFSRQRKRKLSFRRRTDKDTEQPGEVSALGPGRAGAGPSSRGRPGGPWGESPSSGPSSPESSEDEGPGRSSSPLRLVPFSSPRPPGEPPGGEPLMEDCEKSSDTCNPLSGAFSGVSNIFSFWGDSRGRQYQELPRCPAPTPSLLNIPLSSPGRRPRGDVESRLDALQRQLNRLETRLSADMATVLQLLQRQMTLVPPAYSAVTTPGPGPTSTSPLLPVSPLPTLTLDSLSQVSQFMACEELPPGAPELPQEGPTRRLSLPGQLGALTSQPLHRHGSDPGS
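Further: peak tail current of the secondary pulse compared with the same well before compound.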

| SMILES | hERG current change (%, negative = inhibition) at 10uM |
| --- | --- |
| CC1(C)CC(=O)c2sc(N3CCCCC3)nc2C1 | -2.83% |
| CCOc1cccc(-c2cc(=O)[nH][nH]2)c1 | 1.58% |
| COc1ccccc1NC(=O)/C(=C\c1cccnc1)NC(=O)c1ccc(C)cc1 | -71.9% |
| O=C(NCC1CCCO1)C(c1ccncc1)N(Cc1ccc(F)cc1)C(=O)CN1C(=O)c2ccccc2S1(=O)=O (stereo not drawn) | -58.3% |
| O=C(O)C(Cc1ccccc1)N1C(=O)c2c(Cl)c(Cl)c(Cl)c(Cl)c2C1=O (stereo not drawn) | 3% |
| O=C(c1ccco1)N1CCN(C(=O)C2CC(=O)N(c3ccc(Cl)cc3)C2)CC1 (stereo not drawn) | -75.4% |
| O=C(CN1CCN(c2ccccc2)CC1)Nc1ccc(F)cc1 | -39.7% |
| CCOC(=O)c1ccc(NC(=O)c2c(C)[nH]c(C(=O)OCC)c2C)cc1 | -6.95% |
| CCCCC(=O)Nc1ccc(C(=O)N2CCCC(C(=O)OCC)C2)cc1 (stereo not drawn) | 7.66% |
| CN(C)S(=O)(=O)c1cccc(C(=O)Nc2ccccc2N2CCCCC2)c1 | 5.55% |
| COc1ccc2ccccc2c1/C=N/N1C(=O)CSC1=S | 16.7% |
| COc1ccc(-c2n[nH]c3c2CN(C(=O)c2ccccc2)CC3)cc1 | -6.13% |
| CCCCc1ccc(NC(=O)OC)cc1 | -9.08% |
| O=C1CSC(c2cn(-c3ccccc3)nc2-c2cc3ccccc3o2)N1Cc1ccccc1 (stereo not drawn) | -6.82% |
| CC(=O)Nc1ccc(OCC(O)CN2CCN(S(=O)(=O)c3ccc(NC(C)=O)cc3)CC2)cc1 (stereo not drawn) | -8.63% |
| O=C(CSc1nc2c(cnn2-c2cccc(Cl)c2)c(=O)[nH]1)NCCC1=CCCCC1 | -16.7% |
| Cc1ccc(C(CNS(=O)(=O)c2ccc(F)cc2C)N2CCN(C)CC2)cc1 (stereo not drawn) | -57% |
| O=C(NC1CCCCCC1)c1cc2c(=O)n3ccccc3nc2s1 | 0.251% |
| Cc1nc(NCc2cccnc2)c2c3c(sc2n1)CC(C)CC3 (stereo not drawn) | -25.1% |
| O=C(O)C(=O)O.O=[N+]([O-])c1ccc(OCCN2CCNCC2)cc1 | -76% |
| CCN(CC)CCNC(C(=O)Nc1cc(C(F)(F)F)ccc1Cl)c1ccccc1 (stereo not drawn) | -76.4% |
| CCn1cc(C(=O)NC(C)C)c(=O)c2cc(F)c(N3CCN(C(=O)c4ccco4)CC3)cc21 | -34.6% |

| SMILES | hERG current change (%, negative = inhibition) at 10uM |
| --- | --- |
| CCc1ccc(C(O)(CNCc2ccccc2)c2ccccc2)cc1 (stereo not drawn) | -41.6% |
| COc1cc(NC(=O)CN2CCN(C(=O)C3CCCO3)CC2)c(OC)cc1Cl (stereo not drawn) | -12.5% |
| CC(Sc1nnc(-c2cccnc2)o1)C(=O)NC1CCCCC1 (stereo not drawn) | 14.9% |
| Cc1ccc(S(=O)(=O)N2CCN(CC(=O)N/N=C/c3ccc(C)o3)CC2)cc1 | -38.9% |
| Cc1ccc(NC(=O)N2CCCc3ccccc32)cc1C | -29.2% |
| CC(NC(=O)/C=C/c1ccccc1[N+](=O)[O-])C1CC2CCC1C2 (stereo not drawn) | 8.42% |
| COC(=O)C[C@H]1c2cc(C(F)(F)F)ccc2S(=O)(=O)N1c1ccc(N(C)C)cc1 | -20.9% |
| O=C(c1ccc(-n2cnnn2)cc1)N1CCN(C(c2ccccc2)c2ccccc2)CC1 | -64.7% |
| Cc1cc(Cl)cc(Cl)c1OCCN1CCCC1 | -55% |
| Cc1cccc(-c2ocnc2C(=O)Nc2ccccc2C(=O)N2CCCC2)c1 | -37% |
| CCn1cc(CNCc2cn[nH]c2-c2cc3ccccc3o2)cn1 | -14.1% |
| O=C(Nc1nccs1)c1ccc(F)c(S(=O)(=O)N2CCOCC2)c1 | -18.8% |
| COc1ccc(C)cc1S(=O)(=O)N1CCCC(N2CCOCC2)C1 (stereo not drawn) | 13.4% |
| CC(C)c1ccc(N(C)C(=O)Cc2c(C(=O)O)n(C)c3ccccc23)cc1 | 0.167% |
| O=C(Nc1ccccc1)c1c2c(nc3ccccc13)CCCC2 | -0.42% |
| Oc1cc2c(cc1CN1CCc3ccccc3C1)OCO2 | -0.697% |
| COc1ccc(-n2c(O)c(/C=N/n3cnnc3)c3ccccc3c2=O)cc1 | -1.22% |
| CC(=O)N(C(C)=O)c1nc2nc(C)cc(C)n2n1 | -42.3% |
| CCOC(=O)N1CCN(c2c(N3CCN(c4ccc(OC)cc4)CC3)c(=O)c2=O)CC1 | -46.6% |
| COc1ccc(NC(=S)N2CCN(C(=O)C3CCCO3)CC2)cc1 (stereo not drawn) | 11.8% |
| CC(C)(C)NC(=O)CSC(=Nc1ccc(F)cc1)NC#N | -72.3% |
| O=c1oc2cc([N+](=O)[O-])ccc2nc1/C=C(\O)c1cccc(Br)c1 | 4.15% |

| SMILES | hERG current change (%, negative = inhibition) at 10uM |
| --- | --- |
| Cc1ccc(C(C)C)c(OCCOCCN2CCNCC2)c1.O=C(O)C(=O)O | -3.95% |
| CC(=O)Nc1cc(C(=O)N2CCC3(CC2)OCCO3)ccc1Sc1ccc(C)cc1 | -16% |
| O=C(CCCc1ccccc1)NCc1ccc(Cl)cc1 | -15.3% |
| CCS(=O)(=O)c1ncc(Cl)c(C(=O)Nc2ccc(S(=O)(=O)N(C)c3ccccc3)cc2)n1 | 15.5% |
| Cc1cccc(N(C(=O)Cc2cccs2)C(C(=O)NC2CCCC2)c2ccncc2)c1 (stereo not drawn) | 8.83% |
| COc1ccc(NC(=O)CSc2nc3ccccc3c(=O)n2CCCN2CCC(C)CC2)c(OC)c1 | -81.6% |
| CC(=O)C(Cc1ccccc1)NC(=O)CN1CCN(Cc2ccccc2)CC1 (stereo not drawn) | -5.57% |
| O=C(Nc1nc2ccccc2s1)C1CCN(C(=O)c2ccco2)CC1 | -41.9% |
| CCN1CCCC1CNC(=O)c1cc2c(OC)c(OC)c(OC)cc2[nH]1 (stereo not drawn) | 23.2% |
| CCOC(=O)C1(C)/C(=N/Nc2ccccc2Cl)C(=O)C(=O)N1c1ccccc1 (stereo not drawn) | 6.03% |
| CC(=O)c1nc(N2C(=O)CC(Cc3cccc(C)c3)C2=O)sc1C (stereo not drawn) | -16.3% |
| CCOc1ccc(CCNC(=O)CS(=O)Cc2nc(-c3ccccc3Cl)oc2C)cc1OCC (stereo not drawn) | -10.7% |
| COc1cccc(CN2CCNC(=O)C2CC(=O)NCCc2ccccn2)c1 (stereo not drawn) | 9.8% |
| COc1ccc(NC(=O)C(=O)N/N=C\c2ccc(CNC(=O)C(=O)Nc3ccc(C)c(C)c3)o2)c(OC)c1 | 9.12% |
| Cc1ccc(N(CC(=O)NCc2ccco2)C(=O)CCC(=O)Nc2nccs2)cc1 | -1.5% |
| CCOC(=O)c1ccc([N+](=O)[O-])cc1NC(C)=O | 3.85% |
| CC(C)CC(COCc1cccc(C(F)(F)F)c1)N1CCN(C(=O)c2cccc(C(F)(F)F)c2)CCC1=O (stereo not drawn) | -12% |
| CC1(c2ccc(OC(F)F)cc2)NC(=O)N(CC(=O)Nc2ccccc2)C1=O (stereo not drawn) | -51.3% |
| O=c1c2cc(Cl)ccc2nc(-c2ccccc2Cl)n1O | 16.4% |
| COC(=O)c1sc(N)c(C(=O)OC)c1COC(=O)c1c(C)noc1C | -3.57% |
| Cc1ccc(C(=O)NCC(c2ccco2)N2CCc3ccccc32)cc1C (stereo not drawn) | -60.1% |
| CCOC(=O)c1c(CN2CCC(C)CC2)n(C)c2cc(Br)c(OC)cc12 | 10.5% |

| SMILES | hERG current change (%, negative = inhibition) at 10uM |
| --- | --- |
| CC(C)Cn1c(N)c(C(=O)COC(=O)c2ccccc2F)c(=O)n(C)c1=O | -14.7% |
| Cc1cccc(N(Cc2ccccc2)C(=O)c2cc(S(=O)(=O)N3CCOCC3)ccc2F)c1 | -5.69% |
| COc1ccc2c(c1)C=C(C(=O)OCc1cccnc1)CO2 | 3.63% |
| O=C(CC12CC3CC(CC(C3)C1)C2)NC(=S)N1CCCCC1 | 26.6% |
| Cc1nn(Cc2ccc(C(=O)N3N=C(C(F)F)CC3(O)C(F)F)cc2)c(C)c1[N+](=O)[O-] (stereo not drawn) | -62.9% |
| COC(=O)c1c(C)oc(C)c(C(=O)OC)c1=O | 5.25% |
| COc1ccc(S(=O)(=O)Cc2ccc(C(=O)NCCc3cc(OC)ccc3OC)o2)cc1 | -39.6% |
| O=S(=O)(NCc1cccnc1)c1ccc2c(c1)OCCO2 | 0.45% |
| Cc1ccc(N2CCN(CCc3nc4cc(NS(C)(=O)=O)ccc4n3C)CC2)cc1 | -59.8% |
| CCCN1CCc2c(sc(NC(=O)CCS(=O)(=O)c3ccccc3)c2C(=O)OC)C1.Cl | -67% |
| CSCCC(NC(=O)c1ccc([N+](=O)[O-])cc1Cl)C(=O)OCC(=O)N(C)C (stereo not drawn) | -2.34% |
| CC(C)(CC(=O)O)CC(=O)Nc1ccc2c(c1)ncn2CCc1ccccc1 | 15.8% |
| CCOC(=O)C1CCCN(Cc2cccc(Cl)c2)C1 (stereo not drawn) | -8.02% |
| CCCCC1=CC2=CC(=O)C(C)(OC(=O)CC)C(=O)C2=CN1C1CCCCC1 (stereo not drawn) | -38% |
| COc1ccc(N2CC(C(=O)N3CCC4(CC3)CC(=O)c3ccccc3O4)CC2=O)cc1 (stereo not drawn) | -78.1% |
| COC(=O)C1=C(c2ccc(F)cc2OCc2ccccc2)C[C@@H]2CC[C@H]1N2C(=O)NCCO | 3.42% |
| CCN(CC(=O)NCc1ccncc1)S(=O)(=O)c1ccccc1 | 5.51% |
| Cc1cccc(NC(=O)c2cc([N+](=O)[O-])ccc2N2CCN(C)CC2)c1 | -61.9% |
| Cn1nc(-c2ccccc2)cc1NC(=O)c1cccs1 | 5.18% |
| CC(C)C[C@@H](CSc1ccc(Br)cc1)N1CCN(C)CCC1=O | -64.7% |
| COc1cc(C2NC(=O)NC(C)=C2[N+](=O)[O-])cc(OC)c1OC (stereo not drawn) | 9.03% |

From article PMC4336329 (PLoS ONE, 2015)
